# Data from PubChem BioAssay (NCI).
# Compounds without any hit were thinned out: in the full panel of roughly 83,000, 20% have a hit.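 Plates (96-well) were seeded with cells, treated with compound at one concentration, and incubated for 48 hours before percent growth was determined.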 A number with no mark means an inactive call. The source made the active and inactive calls. The calls were made as follows: active = growth percent below 10; inactive = the rest.
# System: MDA-MB-468 breast
# Assay: NCI-60 one-dose screen, 48 h (100 = growth as untreated, 0 = no growth, -100 = all killed)
# Conditions: 10 µM unless noted
row,SMILES,growth
1,CC(C)[C@@H]1CC[C@]2(CO2)[C@@H]2C(=O)OCC(C(=O)O)=C[C@H]21,7.72% (active)
2,COc1cc(C2CC(c3ccc(Nc4ccnc5cc(Cl)ccc45)cc3)=NN2c2ccc(Cl)cc2)cc(OC)c1OC (centres undefined),41.9%
3,C[C@@H]1CC[C@@H]2[C@@H]1[C@H](OC(=O)/C=C/c1ccccc1)[C@]1(c3ccccc3)C[C@@H](NC(=O)CO)[C@@]2(C)O1,98.3%
4,CC12O[C@H](C[C@@H](OC(=O)c3ccccc3)[C@H]1O)n1c3ccccc3c3c4c(c5c6ccccc6n2c5c31)C(=O)NC4=O,81.1%
5,CCOC(=O)c1ccc(Nc2ncnc3c2cnn3-c2cccc(F)c2)cc1,103%
6,O=C1OCC2=C1C(c1cccc(C(F)(F)F)c1)c1cc3c(cc1N2CCO)CCC3 (centres undefined),-1.26% (active)
7,COc1cc2c3c(n(CCCN4CCC[C@H]4C(N)=O)c(=O)c2cc1OC)-c1cc2c(cc1C3=O)OCO2,11.8%
8,C(=N\Nc1ccccn1)/c1ccccn1,-38.7% (active)
9,N#CCCc1ccc(O)cc1,104%
10,O=C(Nc1ccccc1)Nc1cccc(-n2cc(-c3ccncc3)c(-c3ccc(O)c(Cl)c3)n2)c1,54.8%
11,N=C(N)c1ccc(-c2ccc(-c3ccc(Cl)cc3Cl)s2)cc1F,-63.5% (active)
12,COc1ccc(/C=C/c2nc3ccccc3c(=O)n2-c2ccc(C#Cc3ccc(C(C)(C)C)cc3)cc2C)c(OC)c1,97.9%
13,OCC1OC(n2ccc3c2ncn2ncnc32)C(O)C1O (centres undefined),-5.09% (active)
14,CCOc1ccc(NC(=O)Nc2ccc(OCC)cc2)cc1,106%
15,O=C(CN1N=C(c2ccc(F)cc2)CCC1=O)Nc1nccs1,94.6%
16,O=C(Cc1nc2cc(Cl)c(Cl)cc2nc1CC(=O)c1cccnc1)c1cccnc1,33.8%
17,COc1ccc2cc(C(=O)c3coc4ccc(O)cc34)ccc2c1,126%
18,CCOC(=O)c1cc2c(n(C)c1=O)-c1cnn(-c3ccc(OC)cc3)c1CC2,93.2%
19,O=C(/C(=C\c1ccc([N+](=O)[O-])cc1)S(=O)Cc1ccc(F)cc1)c1ccc(F)cc1 (centres undefined),16.3%
20,Cc1ccccc1NC(=O)N/C(N)=N/c1nc(C)c(C)s1,-7.08% (active)

row,SMILES,growth
1,Cc1cc(F)ccc1S(=O)(=O)Nc1cc(-c2c(O)ccc3ccccc23)c(O)c2ccccc12,-1.51% (active)
2,C#Cc1cccc(NC(=O)c2ccccc2NC(=O)CCl)c1,76.1% [8.25 µM]
3,CCOC(=O)c1c(C)oc2ncnc(N3CCN(C(=O)COc4ccc(C(C)(C)C)cc4)CC3)c12,60.9%
4,O=C(NNc1nc2cc(F)ccc2n2cccc12)c1ccncn1,-15.2% (active)
5,CN(C)CCN(C)CC(C)(C)C(=O)/C=C/c1ccc(Cl)cc1,-46.2% (active)
6,C[C@]12C=CC(=O)C=C1[C@@H](F)C[C@@H]1[C@@H]2[C@@H](O)C[C@@]2(C)[C@H]1CC[C@]2(O)C(=O)CO,123%
7,CCCCc1nc(Cl)c(C2CC(c3ccc(Cl)cc3)=NN2c2cc(Cl)cc(Cl)c2)[nH]1 (centres undefined),88.3%
8,COc1cc2cc(Oc3ccc(NC(=O)c4cccc(C(F)(F)F)c4)cc3)c(C)nc2cc1OCCN1CCCCC1,37.6%
9,COc1ccc(C(=O)/C=C/c2c(C(F)(F)F)nc3sccn23)cc1OC,-21.1% (active)
10,Cn1cc(C(=O)c2nc(-c3c[nH]c4ccccc34)no2)c2cc(F)ccc21,63%
11,COc1ccc2c(c1)nc(N)c1c3cccnc3cn21,13.4%
12,Cc1cccc(/C=C/c2c(C(=O)/C=C/c3ccccc3)c(C)nc3ccccc23)c1,-51.1% (active)
13,COc1ccc2[nH]cc(-c3noc(C(=O)c4cn(C)c5ccc(F)cc45)n3)c2c1,102%
14,CC/C(=C(/c1ccc(Cl)cc1)c1ccc(OCCN)cc1)c1ccccc1,88.8%
15,COc1nc2ccccc2cc1/C=C1/C=C(c2ccccc2)NC1=O,29%
16,O=C(CNC1CCCCC1)Nc1ccc(-c2nc3ccccc3s2)cc1,35.9%
17,CC(C)(N)CO[C@H]1C[C@H]2CC[C@@]1(C)C2(C)C,84%
18,C1CCc2onc(-c3noc4c3CCCCC4)c2CC1,108%
19,COc1ccc(-n2nc(C)c3c(Nc4ccc(NC(=O)Nc5cccc(C(F)(F)F)c5)cc4)ncnc32)cc1,-14% (active)
